IL1B secr inh – qHTS for Inhibitors of Inflammasome Signaling: IL-1-beta AlphaLISA Primary Screen; THP-1 LPS/ATP IL-1B secretion, AlphaLISA, 16 h; active compounds read low; hit rate 4.7% among 360,000; activity change, % at 57.5 µM; AID 743279, 2014; in the data active = activity change below about -50%; inconclusive = mostly about -30% to -49%; note: % is set by controls: 0 for no effect and ±100 for the full control effect
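THP-1 cells pretreated 1 hr with compounds (up to 57.5 uM final), then stimulated with LPS (250 ng/mL final) plus ATP (1.25 mM final); secreted IL-1B measured by AlphaLISA after 16 hr, decreased signal indicating inhibition.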
MCF10A rerep – A quantitative high throughput screen for small molecules that induce DNA re-replication in MCF 10a normal breast cells. MCF 10A DNA re-replication, Hoechst nuclear intensity, 48 h. Potency, µM (top dose mostly 46.1 µM), for inactives: at the highest dose activity, positive = re-replication, hits mostly activators. hit rate 2.9% among 350,000; note: potency is the fitted concentration of half-maximal effect; % of control where 0% means no effect; nearly all actives have a fitted effect of over 50% in size
BCR signal inh – qHTS Assay to Find Inhibitors of Chronic Active B-Cell Receptor Signaling. ABC-DLBCL IkBa-CBG/CBR reporter, luminescence ratio, 4 h. Potency, µM (doses to about 46.1 µM), for the others: top-dose activity change, negative = inhibition, usual class: inhibitors. hit rate 0.05% among 340,000. AID 493014, 2011; active = well fitted inhibition curve with a large enough effect in the signal ratio, with a control signal flat, not every such curve was filed as active; inconclusive = small, poorly fitted or top-dose-only effect, or effect the other way, or a change in a side signal; the % refers to the signal ratio;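 note: potency is the fitted concentration of half-maximal effect; plate controls were basal doxycycline-induced cells for no effect and cells given 10 µM MG132 for full effect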
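TMD8 human ABC-DLBCL cells with doxycycline-inducible IκBα–green luciferase fusion and unfused red luciferase, in 0.5% FBS medium; compounds up to 46 uM, 4 h at 37C. Green/red luminescence ratio, filter-overlap corrected, fitted to concentration-response curves.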
TDP1 cell noCPT – qHTS for Inhibitors of human tyrosyl-DNA phosphodiesterase 1 (TDP1): qHTS in cells in absence of CPT; DT40 Tdp1-/- hTDP1 cells, no CPT, ATP luminescence, 48 h; Potency, µM (highest dose often 46.2 µM), for inactives: at the top dose activity change, negative = growth inhibition, actives largely listed as inhibitors; hit rate 15% among 420,000; note: potency is the fitted concentration of half-maximal effect; % is set by controls: 0 for no effect and ±100 for the full control effect; nearly all actives have a fitted effect of over 55% in size
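Seeded 400 DT40-hTDP1 cells/well (vehicle DMSO, no 20 nM CPT); pinned compounds; ≥48 hr at 37 °C; CellTiter-Glo luminescence as viability measure.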
SW480 rerep – A quantitative high throughput screen for small molecules that induce DNA re-replication in SW480 colon adenocarcinoma cells | hit rate 1.8% among 340,000 | SW480 DNA re-replication, Hoechst DNA content imaging, 48 h | Potency, µM (top dose mostly 46.1 µM), inactives show at the top dose re-replication activation, actives largely listed as activators; note: potency is the fitted concentration of half-maximal effect; % of control where 0% means no effect; nearly all actives have a fitted effect of over 55% in size
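Readout is total intensity of Hoechst-stained nuclei, excited at 405 nm and collected at 500-530 nm. Compound treatment lasted 48 hr at 37 C in 5% CO2 before staining.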
TDP1 cell CPT – qHTS for Inhibitors of human tyrosyl-DNA phosphodiesterase 1 (TDP1): qHTS in cells in presence of CPT; AID 686979, 2013; chicken DT40 Tdp1-/-;hTDP1 cells + 20 nM CPT, ATP luminescence, 48 h; Potency, µM (doses to about 46.2 µM), for the others: at the highest dose activity change, negative = growth inhibition, actives largely listed as inhibitors; hit rate 12% among 420,000; note: potency is the fitted concentration of half-maximal effect; % is set by controls: 0 for no effect and ±100 for the full control effect; nearly all actives have a fitted effect of over 55% in size
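Cell growth measured by CellTiter-Glo luminescence after a minimum 48 h, 37 C compound exposure with 20 nM CPT in Tdp1-knockout DT40 cells stably expressing hTDP1, seeded 400/well; qHTS titration format.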
The depositor's hits bear a star; ? = inconclusive; . = not tested or not shown; ! = not confirmed by another sample. A selection: hits, their analogues and other compounds. The true share with any hit is near 19%. Unless noted, calls come from the whole dose curve; as a rule, active = well fitted curve in the direction sought with a large enough effect; inconclusive = small, poorly fitted or top-dose-only effect, or another doubt; inactive = no such curve, though single readings can be large; an effect the other way counts as inactive or inconclusive.

SMILES | IL1B secr inh | MCF10A rerep | BCR signal inh | TDP1 cell noCPT | SW480 rerep | TDP1 cell CPT
Brc1cccc2sc(N3CCCC3)nc12 | 41 | 4% | ? | -5% | -5% | 3%
O=C(O)Cc1cn(-c2ccccc2)nc1-c1ccccc1 | -6 | 0% | 2% | -20% | ? | 3%
O=C(C1CCCCC1)N(Cc1cccnc1)c1nc2c(F)cccc2s1 | . | . | ? | 21µM* | . | 21µM*
COc1ccc(C2CC(=O)NC(NC(=O)c3ccc(Br)cc3)=N2)c(OC)c1OC (centres undefined) | . | . | . | -9% | . | -9%
O=C(NC(c1ccc2c(c1)OCO2)c1ccccn1)C1CCN(CCOc2ccccc2)CC1 (centres undefined) | -14 | . | . | -25% | . | 11%
COc1ccc(F)cc1C(=O)C1CCCN(Cc2ccc(Sc3nncn3C)o2)C1 (centres undefined) | 27 | ? | 9% | 12% | -7% | -2%
Nc1ccc2c(c1)C(=O)c1cc(N)c(Cl)cc1-2 | -28 | 4% | . | -19% | 5% | 2%
CCN(CC1COc2ccccc2O1)C(=S)NCCCN(C)C (centres undefined) | -13 | ? | 1% | 18µM* | 7% | 16µM*
Cc1ccc(N2CCN(C(=O)N3CCCC3)CC2)cc1C | -9 | 9% | ? | 8% | -9% | 21µM*
O=C(NC(=S)Nc1ccc(S(=O)(=O)Nc2ncccn2)cc1)c1ccc(Br)cc1 | 23 | 2% | -2% | -30% | 18µM* | ?
O=C(c1ccc(F)cc1)N1CCC(c2nc3ccccc3s2)CC1 | . | . | . | ? | . | -30%
CC[C@@H]1C/C=C\Cc2ccccc2[C@H](C(=O)C[C@H](O)CC(C)=O)OC1=O | 2 | -12% | -1% | 4% | 24% | 1%
Cc1ccc(O)c(-c2cc(-c3ccccc3C)[nH]n2)c1 | -95* | ? | 5% | ? | ? | ?
CCCCOc1cccc(C(=O)N(Cc2sccc2C)C2CCS(=O)(=O)C2)c1 (centres undefined) | . | . | . | 15µM* | . | ?
COc1ccc(C(=O)/C=C/Sc2nc3ccccc3o2)cc1 | -95* | 22% | ? | 2.3µM* | ? | 2.6µM*
O=C1NCCCC1C(=O)N/N=C/c1cccc(Cl)c1 (centres undefined) | 3 | -13% | ? | -11% | -132% | 31%
COc1ccc(NC(=O)Cc2csc(NC(=O)Nc3ccccc3OC)n2)c(OC)c1 | -5 | 6% | ? | 13µM* | 1% | ?
CCOC(=O)c1ccccc1NC(=O)Cn1c(=O)n(CCCC(=O)NCc2ccc3c(c2)OCO3)c(=O)c2ccccc21 | . | . | . | -23% | . | -20%
COc1ccc(CNC(=O)COc2ccc(C(=O)c3ccc(F)cc3)cc2)cc1 | -8 | 1.2µM* | ? | 4.6µM* | ? | 2.6µM*
Cc1sc(-n2c(C)cc(/C=N/n3cnnc3)c2C)c(C#N)c1C | 0 | 10% | -1% | 21µM* | 7% | 16µM*
CN(C)C(=O)c1cccc(-c2cccc(-c3nc(C(=O)NCc4ccccc4)cc4c3[C@@H](CCO)N(S(=O)C(C)(C)C)C4)c2)c1 (some centres undefined) | -55* | . | . | 15µM* | . | 18µM*
COc1ccccc1NC(=O)C1C2C=CC(C2)C1C(=O)NCc1cccnc1 (centres undefined) | 0 | 4.6µM* | 5% | 11% | -13% | 1%
O=[N+]([O-])c1c(Nc2cccc(O)c2)cc(Cl)c2nonc12 | -96* | ? | ? | 1.8µM* | ? | 1.8µM*
O=C(NCc1cccc(C(F)(F)F)c1)c1ccc(=O)[nH]c1 | 22 | -1% | -11% | -16% | -16% | 7%
COc1ccc(C(=O)Oc2c(CN3CCOCC3)cc(Cl)c3cccnc23)cc1 | 27 | ? | ? | 5.8µM* | ? | 8.2µM*
SMILES | IL1B secr inh | MCF10A rerep | BCR signal inh | TDP1 cell noCPT | SW480 rerep | TDP1 cell CPT
COc1ccc(Cl)cc1C=CC=Nc1ccccc1O | ? | ? | . | 18µM* | ? | 23µM*
CCC(C)NCCOCCOc1ccc(Cl)c2ccccc12 (centres undefined) | -104* | ? | ? | 18µM* | ? | 9.2µM*
COc1cc(/C=N/NC(=O)c2cccc([N+](=O)[O-])c2)ccc1OCc1ccc(C)cc1 | -2 | 12% | 13% | -13% | 0% | -3%
Cc1ccc(CCNC(=O)c2cc3c(=O)oc4ccccc4c3s2)cc1 | . | . | . | 2% | . | -2%
Cc1onc(-c2ccccc2Cl)c1C(=O)N1CCCc2ccccc21 | -8 | -5% | 1% | ? | -5% | ?
CC12CC(O)C3C(CCC4=CC(=O)CCC43C)C1CCC2=CCO (centres undefined) | 6 | 14% | . | ? | -3% | ?
O=C1c2sccc2-c2cccc3cccc1c23 | -24 | . | . | ? | . | ?
COc1ccc(/C=C/C(=O)Nc2cccc(S(=O)(=O)N3CCOCC3)c2)cc1OC | 10 | 9% | -5% | 16µM* | ? | ?
O=C1NC[C@H](CCCCN2C[C@H](Cc3ccc(O)cc3)N(CCc3ccccc3)C(=O)C2=O)N(CCC2CCCCC2)C1=O | -9 | . | . | -3% | . | 6%
CCOc1ccc(CCNC(=O)c2cccc(-n3c(C)nc4cccnc43)c2)cc1 | . | . | . | 16µM* | . | 23µM*
Cc1onc(-c2c(F)cccc2Cl)c1C(=O)ONC(=O)c1ccco1 | 18 | 1% | ? | 5% | 6% | 9%
O=C(Cc1cccc(C(F)(F)F)c1)Nc1cc(S(=O)(=O)N2CCOCC2)ccc1N1CCCC1 | -23 | ? | -6% | ? | 1% | ?
COc1ccc(CCN2C(=O)N(c3ccc(C)cc3)C(=O)C2CC(=O)Nc2ccc(F)cc2)cc1 (centres undefined) | . | . | . | 21µM* | . | ?

Bioassay records from PubChem.
